Screens (PubChem BioAssay)
GLP-1R agonist – activates the human GLP-1 receptor. actives 0.007% (n = 380,000). HEK293 GLP-1R CRE-luciferase, luminescence, 4-6 h; cells express a hypersensitive GLP-1R form. AID 624172. Potency, µM (doses to about 45.6 µM), inactives show at the top dose activation, hits mostly activators; note: % of control where 0% means no effect
Target sequence (P43220 whole entry, looked up): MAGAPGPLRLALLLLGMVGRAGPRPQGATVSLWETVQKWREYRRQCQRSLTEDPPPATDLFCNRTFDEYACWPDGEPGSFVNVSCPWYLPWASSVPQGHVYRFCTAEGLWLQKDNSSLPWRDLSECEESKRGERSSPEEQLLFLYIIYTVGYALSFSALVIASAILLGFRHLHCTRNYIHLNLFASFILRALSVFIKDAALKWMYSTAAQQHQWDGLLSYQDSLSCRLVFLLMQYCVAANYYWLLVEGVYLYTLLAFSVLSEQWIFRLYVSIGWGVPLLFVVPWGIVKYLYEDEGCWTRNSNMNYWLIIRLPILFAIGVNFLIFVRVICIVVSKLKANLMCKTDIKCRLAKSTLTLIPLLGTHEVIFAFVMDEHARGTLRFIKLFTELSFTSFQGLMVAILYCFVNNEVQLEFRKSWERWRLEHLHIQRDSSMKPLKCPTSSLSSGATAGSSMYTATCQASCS
HEK293 tox – cytotoxicity in counter-screen for GLP-1R inverse agonists; HEK293 cAMP-luciferase reporter cells, luminescence, 24 h; Potency, µM (top dose mostly 38.3 µM), without a hit: at the top dose activity change, negative = inhibition, actives largely listed as inhibitors; actives 0.13% (n = 410,000);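 note: loss of luciferase light is scored as toxicity; % is set by controls: 0 for no effect and ±100 for the full control effect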
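Step one: seed cells (200 cells/uL, DMEM with 10% Nu serum, 1% pen-strep). Step two: 12-hour incubation at 37 deg C. Step three: pin 23 nL compound, incubate 24 hr. Step four: add luciferase reagent, read luminescence 12 min later.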
VP16 counter – counter-screen for ROR gamma inhibitors: Gal4-VP16 reporter | Drosophila S2 Gal4-VP16 UAS-luciferase, luminescence, 20 h | Potency, µM (highest dose often 53.6 µM), inactives show at the top dose activity, negative = inhibition, most hits filed as inhibitors | actives 3.5% (n = 310,000) | AID 2546;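 note: Gal4-VP16 expression switched on by copper sulfate through the metallothionein promoter; % is set by controls: 0 for no effect and ±100 for the full control effect; nearly all actives have a fitted effect of over 50% in size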
RORgamma inh – ROR gamma (mouse) transcription inhibition. P51450. Potency, µM (highest dose often 53.6 µM), for the others: top-dose activity change, negative = inhibition, actives largely listed as inhibitors. actives 5.4% (n = 310,000). Drosophila S2 Gal4-RORgamma UAS-luciferase reporter, 20 h; note: % is set by controls: 0 for no effect and ±100 for the full control effect; nearly all actives have a fitted effect of over 60% in size
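Stable Schneider cell line, Gal4 DNA-binding domain fused to ROR gamma, UAS-luciferase. Cmpd 1 hr RT → CuSO4 700 uM final → 20 hr RT → luciferase reagent 10 min → luminescence.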
GLP1R inv ag – inverse agonists of human GLP-1 receptor. P43220. HEK293 GLP-1R CRE-luciferase, luminescence, 24 h; GLP-1R form is constitutively active. Potency, µM (doses to about 38.3 µM), for the others: at the top dose activity change, negative = inhibition, hits mostly inhibitors. actives 1.6% (n = 410,000). AID 624417; note: % is set by controls: 0 for no effect and ±100 for the full control effect; nearly all actives have a fitted effect of over 55% in size
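HEK293 cells stably co-expressing constitutively active GLP-1R and a cAMP-responsive luciferase reporter were seeded in DMEM with 10% Nu serum, given compounds after 12 h, and incubated 24 h at 37 deg C. Luminescence was then read.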
* hit, by the source's call; u = inconclusive; x = not tested or not shown; [ ] = dose if it differs, or a comment. Shown are actives, neighbours in structure and some others; about 5.9% of the full set was active somewhere. Calls come from the whole dose curve; as a rule, active = well fitted curve in the direction sought with a large enough effect; inconclusive = small, poorly fitted or top-dose-only effect, or another doubt; inactive = no such curve, though single readings can be large; an effect the other way counts as inactive or inconclusive. Potency is the fitted concentration of half-maximal effect.

SMILES	GLP-1R agonist	HEK293 tox	VP16 counter	RORgamma inh	GLP1R inv ag
CCOC(=O)c1sc2nc(C)nc(SCC(=O)N(C)C3CCS(=O)(=O)C3)c2c1C (stereo not given)	11.0%	10.2%	-4.0%	12.6µM*	19.2%
Cc1ccccc1OCC(O)Cn1c(=N)n(Cc2ccccc2)c2ccccc21 (stereo not given)	-6.6%	u	u	-29.4%	8.91µM*
COc1cc2oc(=O)c3c4c(cc5ccc(c1CCN(C)C)c2c53)OCO4	x	x	-27.0%	u	x
CCC(Oc1ccccc1)C(=O)Nc1ccc(OCc2cc(=O)n3ccc(C)cc3n2)cc1 (stereo not given)	x	1.0%	x	x	7.8%
O=C1CC(c2ccccc2Oc2cccc(Cl)c2)C(n2cncn2)C(=O)C1C1NCCc2ccccc21 (stereo not given)	-1.5%	-9.9%	-8.1%	1.8%	u
COc1ccc(-c2cc(=O)c3ccccc3o2)cc1OC	x	x	0.2%	-26.9%	x
O=C(N/N=C/c1cccc([N+](=O)[O-])c1O)C(O)(c1ccccc1)c1ccccc1	-6.9%	-7.6%	1.26µM*	0.708µM*	u
O=C(/C=C/c1ccco1)NC(=S)Nc1nc(-c2ccc(Cl)cc2)cs1	5.0%	-12.6%	u	14.1µM*	18.9%
Cc1cccc(C(=O)NNC(=O)c2ccccc2C)c1	2.2%	2.7%	4.0%	-7.2%	5.7%
FC(F)(F)c1ccc(Cl)c(NC(=S)NC2CC2)c1	-4.7%	6.9%	17.8µM*	15.8µM*	4.4%
COc1ccc(CCNC(=O)c2c(C)nn(-c3ccc(F)cc3)c2-n2cccc2)cc1OC	10.2%	-20.8%	x	x	u
CCOC(=O)c1c(Nc2cccc(C(=O)OC)c2)nnc(-c2ccccc2)c1-c1ccccc1	-5.7%	1.0%	x	x	0.6%
Cn1nc(C(=O)Nc2ccc3c(c2)OCCO3)cc1C(=O)O	-2.3%	1.2%	-29.2%	-44.6%	-29.1%
CC(/C=C/c1ccc2c(c1)OCO2)=N/NC(=O)c1ccc(C)nc1	1.5%	-21.4%	7.94µM*	7.94µM*	-14.7%
CCC(=O)c1ccc(OCC(O)CN(CCc2ccccc2)Cc2ccccc2)cc1 (stereo not given)	4.8%	-21.3%	u	-16.7%	8.91µM*
N#Cc1ccccc1NS(=O)(=O)c1ccc(N2CCCCS2(=O)=O)cc1	x	-0.1%	x	x	4.0%
CC(Sc1nnc(-c2ccc(Cl)cc2Cl)n1Cc1ccccc1)C(=O)Nc1nccs1 (stereo not given)	-3.8%	-18.2%	-21.4%	11.2µM*	u
Cc1ccc(NC(=O)C2CCCN(c3ncnc4c3nc3n4CCCCC3)C2)cc1F (stereo not given)	x	3.4%	x	x	3.55µM*
c1ccc2c(-c3nnc4n3CCCCC4)cc(-c3ccncc3)nc2c1	7.3%	7.6%	-3.0%	-11.1%	45.7%
CC1(C)CC(=O)C=C(NNC(=O)c2ccccc2O)C1	-3.9%	187.7%	11.2µM*	12.6µM*	7.3%
Cc1ccc(NC(=O)CN2C(=O)CCc3cc(S(=O)(=O)N4CCOCC4)ccc32)c(C)c1	x	4.3%	x	x	6.4%
O=C(NC(=S)N(CCCCO)C1CCCCC1)c1sc2ccccc2c1Cl	16.6%	u	0.891µM*	0.1µM*	10.5%
Cc1nnc(NC(=O)c2ccccc2NC(=O)c2ccccc2)s1	-1.6%	-3.9%	-16.8%	17.8µM*	11.7%
NC(=O)c1ccccc1NC(=O)C1CCCN(c2ncnc3onc(-c4ccc(F)cc4)c23)C1 (stereo not given)	x	-8.2%	x	x	11.4%
Cc1cc(O)c(C(C)C)cc1C1(c2cc(C(C)C)c(O)cc2C)OC(=O)c2ccccc21	-5.9%	u	12.6µM*	u	u
COc1cc(OC)cc(-n2c(=O)c3ccccc3n(CC(=O)NCCc3ccc(OC)c(OC)c3)c2=O)c1	x	-1.0%	x	x	-2.6%
CCc1nnc(NC(=O)CSc2nnc(-c3ccco3)o2)s1	-0.3%	-3.4%	u	11.2µM*	-18.0%
CC(C)C[C@H](NC(=O)[C@H](CCCCN)NC(=O)CNC(=O)[C@H](CC(C)C)NC(=O)[C@@H](NC(=O)[C@@H]1CSSC[C@H](N)C(=O)N[C@@H](CO)C(=O)N[C@@H](CC(N)=O)C(=O)N[C@@H](CC(C)C)C(=O)N[C@@H](CO)C(=O)N[C@@H]([C@@H](C)O)C(=O)N1)C(C)C)C(=O)N[C@@H](CO)C(=O)N[C@@H](CCC(N)=O)C(=O)N[C@@H](CCC(=O)O)C(=O)N[C@@H](CC(C)C)C(=O)N[C@@H](Cc1cnc[nH]1)C(=O)N[C@@H](CCCCN)C(=O)N[C@@H](CC(C)C)C(=O)N[C@@H](CCC(N)=O)C(=O)N[C@H](C(=O)N[C@@H](Cc1ccc(O)cc1)C(=O)N1CCC[C@H]1C(=O)N[C@@H](CCCNC(=N)N)C(=O)N[C@H](C(=O)N[C@@H](CC(N)=O)C(=O)N[C@H](C(=O)NCC(=O)N[C@@H](CO)C(=O)NCC(=O)N[C@H](C(=O)N1CCC[C@H]1C(N)=O)[C@@H](C)O)[C@@H](C)O)[C@@H](C)O)[C@@H](C)O	x	x	-5.4%	6.8%	x
Cc1cc(C)c2nc(NC(=O)c3ccc(S(=O)(=O)N4CCCC4)cc3)sc2c1	14.2%	2.1%	x	x	-0.8%
COc1ccc(C(=O)Cn2cnc3ccccc3c2=O)c(OC)c1	9.8%	-1.6%	8.91µM*	4.47µM*	14.4%
